Here are results for 40 molecules from PubChem BioAssay (NCI).

Each structure is given as a SMILES string. About 79,000 compounds went through this panel and 15% of them were active in at least one assay; those are over-represented in the sample as a whole. Unmarked numbers belong to inactive results. Activity calls are given as the source filed them. No stated cut-off is given here; in the data, active means growth inhibition above about 70%; inactive means the rest.

A short description of this experiment: NCI Yeast Anticancer Drug Screen. Data for the mlh1 rad18 strain (AID 175). Conditions: S. cerevisiae mlh1 rad18 strain growth inhibition; at 50.0 µM; hits give high values. Put shortly: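 Test agents were incubated with a yeast strain of defined genotype (DNA damage repair defect). Inhibition of growth was derived by comparison with vehicle-exposed cultures.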
Consider `C[CH2][Sn]([CH2]C)([O]P(=O)(C[Si](C)(C)C)c1ccccc1)[O]P(=O)(C[Si](C)(C)C)c1ccccc1` (stereo not given), for which the growth inhibition is 17.2%.
The figure for `CC(C)(C)NC(=O)Oc1ccc(Br)cc1Br` is 21.2%; for `CC1(C)C=CC(=NO)C=C1` it is 6.7%; for `NC(=S)N/N=C/c1ccncc1` it is -52.9%.
The figure for `O=C1CCCC(C(Sc2ccccc2)(Sc2ccccc2)Sc2ccccc2)C1` (stereo not given) is 81.3% (active); for `O=C(OC1CCC2(CC1)N=NC1(CCC(OC(=O)c3ccccc3)CC1)S2)c1ccccc1` (stereo not given) it is 8.1%; for `CSc1nc(=O)cc(N)n1C` it is 7.9%.
The same measure for `CSc1ccc(NC(=O)Nc2ccc(Cl)cc2C(=O)c2ccccc2)cc1`: 97.8% (active).
Consider `CC(=O)C1(N=Nc2ccc(S(N)(=O)=O)cc2)CCOC1=O` (stereo not given), for which the growth inhibition was 22.7%.
The same measure for `CC(C)=CCc1c(C)cc2cc3c(c(O)c2c1O)C(O)=CC(=O)C3(CC=C(C)C)C/C=C(\C)CO` (stereo not given): 46.1%.
As to `CC(=O)Nc1cc2cc(NC(=O)C(Cl)(Cl)Cl)ccc2oc1=O`, the growth inhibition is -24.6%.
The same measure for `Cc1ccc(F)c(N)c1`: 27.9%.
As to `CCCCCCCCCCCCCCCCCCCCCCC`, the growth inhibition was -18.4%.
The figure for `CC(C)C(=O)/C=C/c1ccc(Br)cc1` is 24.9%; for `CN(C)CC1CCC/C(=C\c2ccccc2)C1=O` (stereo not given) it is 16.7%.
For `CN(C)C(=O)c1ccc([N+](=O)[O-])cc1`, the growth inhibition was -23.4%.
For `O=C(N=Nc1c(O)[nH]c2ccccc12)C(=O)N=Nc1c(O)[nH]c2ccccc12`, the growth inhibition was 26.6%.
Take `NC(=O)c1nnsc1N/N=C/c1ccc([N+](=O)[O-])cc1`: the growth inhibition is -5.1%.
Take `O=C1C(c2ccccc2)=C(O)c2cccc3cccc1c23`: the growth inhibition was -57.6%.
Consider `O=S1(=O)CCCCC1C(O)(c1ccccc1)c1ccccc1` (stereo not given), for which the growth inhibition is 96% (active).
The figure for `CNc1nc2c(C)ccc3[nH]c(NC)nc3c-2n1` is -15.9%; for `CCC(CC)C(=O)OCCCC1CCCO1` (stereo not given) it is 0.6%; for `CC(=O)OCC1OC(n2nnc3c(=O)n(C)c(=O)[nH]c32)C(OC(C)=O)C(OC(C)=O)C1OC(C)=O` (stereo not given) it is 29.4%.
The figure for `CC1COCOC1c1ccc2c(c1)OCO2` (stereo not given) is -15.8%; for `Nc1ccc(OCC(O)N2C(=O)c3ccccc3C2=O)cc1` (stereo not given) it is -17.9%; for `O=C(O)/C=C/SCc1ccccc1` it is -3.05%.
Regarding `Cc1cc(O)c(C(c2ccc(C#N)cc2)c2c(O)cc(C)[nH]c2=O)c(=O)[nH]1`, the growth inhibition is -6.35%.
As to `CCOC(=O)Nc1nn(-c2ccc3ccccc3n2)c(=O)[nH]1`, the growth inhibition was 13.7%.
The same measure for `CCN(CC)CCCCNc1ccnc(N)n1`: 16%; for `Cc1cc(Cc2cccc3ccccc23)nc2c1ccc1ccccc12`: 17.6%; for `Clc1ccccc1-c1c2ccccc2cc2c1ccc1ccccc12`: -4.7%.
Turning to `CCn1c(SCC(=O)N/N=C/c2ccccc2)nc2ccccc2c1=O`, the growth inhibition was -33.7%.
The figure for `COc1ccc2c(c1)OCc1c-2oc2ccccc2c1=O` is -5.3%; for `CC12CC3(C)CC(C)(C1)CC(C(NC(C)(C)C)C(=O)O)(C2)C3` (stereo not given) it is 21.2%.
The figure for `COc1ccc(C2CN=NN2c2ccc([N+](=O)[O-])cc2)cc1` (stereo not given) is -18%; for `CC(=O)C1=C(C)C2CC3(C)CC(C2(C)C1)C3(C)C` (stereo not given) it is -6%.
The same measure for `COC(=O)CCc1ccc(N)cc1`: 2.9%.
Take `N#C/C(=N\Nc1ccc(F)cc1)C(=O)C1CC1`: the growth inhibition was 11.7%.
For the molecule `CC(=O)NC(Cc1ccccc1)C(=O)Nc1ccc(C)cc1` (stereo not given), the growth inhibition was 14.2%.
In the case of `COC(=O)N/N=C(/CC1(O)C(=O)Nc2ccc([N+](=O)[O-])cc21)c1ccccc1` (stereo not given), the growth inhibition is 40.8%.
